Experimental data published in PubChem BioAssay AID1159580 (chemical genetic matrix, 2015).
Out of some 5,500 compounds screened, about 2,000 (36%) were called active. About 18% were inconclusive and are not listed. Rule as the data show it: active = normalized growth mostly below about 0.91 (no sharp cut-off); inconclusive = no clear call, values can overlap the other calls; inactive = mostly above about 0.92. This is one part of the list.

Assay: chemical genetic growth profiling, strain panel (AID 1159580);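 also: tested at 20 µM; growth read once vehicle control cultures reached saturation at 30 °C; 1 = growth at the plate median or of vehicle wells; lower values mean less growth of the strain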
Conditions: growth OD

Measured: normalized growth

Oc1ccc2c(c1)OCC1(O)Cc3cc(O)c(O)cc3C21 (configuration not stated)
inactive: S. cerevisiae deletion strains, locus YJL187C, strain SWE1, stronger effect = lower value 1.02 | S. cerevisiae deletion strains, locus YJR066W, strain TOR1, stronger effect = lower value 0.906 | S. cerevisiae deletion strains, locus YKL009W, strain mrt4, stronger effect = lower value 1.03 | S. cerevisiae deletion strains, locus YKL068W, stronger effect = lower value 0.997 | S. cerevisiae deletion strains, locus YKL085W, strain MDH1 (second series), stronger effect = lower value 0.978 | S. cerevisiae deletion strains, locus YKL085W, strain MDH1, stronger effect = lower value 0.978 | S. cerevisiae deletion strains, locus YKL160W, strain elf1, stronger effect = lower value 1.02 | S. cerevisiae deletion strains, locus YKR001C, strain vps1, stronger effect = lower value 1.03 | S. cerevisiae deletion strains, locus YKR026C, strain gcn3, stronger effect = lower value 1.04 | S. cerevisiae deletion strains, locus YKR091W, strain srl3, stronger effect = lower value 1.02 | S. cerevisiae deletion strains, locus YLL001W, strain dnm1, stronger effect = lower value 1.03 | S. cerevisiae deletion strains, locus YLL026W, stronger effect = lower value 1.02 | S. cerevisiae deletion strains, locus YLL041C, strain sdh2, stronger effect = lower value 1.02 | S. cerevisiae deletion strains, locus YLR027C, strain aat2, stronger effect = lower value 1.01 | S. cerevisiae deletion strains, locus YLR039C, strain RIC1, stronger effect = lower value 0.991 | S. cerevisiae deletion strains, locus YLR058C, strain SHM2, stronger effect = lower value 0.959 | S. cerevisiae deletion strains, locus YLR102C, strain apc9, stronger effect = lower value 0.991 | S. cerevisiae deletion strains, locus YLR113W, strain HOG1, stronger effect = lower value 1.05 | S. cerevisiae deletion strains, locus YLR221C, strain rsa3, stronger effect = lower value 1.02 | S. cerevisiae deletion strains, locus YLR258W, strain gsy2, stronger effect = lower value 1.03 | S. cerevisiae deletion strains, locus YLR262C, strain YPT6 (second series), stronger effect = lower value 1.04 | S. cerevisiae deletion strains, locus YLR268W, strain sec22, stronger effect = lower value 1.05 | S. cerevisiae deletion strains, locus YLR320W, strain mms22, stronger effect = lower value 1.04 | S. cerevisiae deletion strains, locus YLR342W, strain FKS1 (second series), stronger effect = lower value 1.05 | S. cerevisiae deletion strains, locus YLR342W, strain FKS1, stronger effect = lower value 1.03 | S. cerevisiae deletion strains, locus YLR357W, strain rsc2, stronger effect = lower value 1.03 | S. cerevisiae deletion strains, locus YLR370C, strain arc18, stronger effect = lower value 1.02 | S. cerevisiae deletion strains, locus YLR371W, strain rom2, stronger effect = lower value 0.988 | S. cerevisiae deletion strains, locus YLR384C, strain iki3, stronger effect = lower value 1.02 | S. cerevisiae deletion strains, locus YLR418C, strain cdc73, stronger effect = lower value 0.991 | S. cerevisiae deletion strains, locus YML016C, strain PPZ1, stronger effect = lower value 0.997 | S. cerevisiae deletion strains, locus YML032C, strain rad52, stronger effect = lower value 1.05 | S. cerevisiae deletion strains, locus YML120C, strain ndi1, stronger effect = lower value 1.03 | S. cerevisiae deletion strains, locus YML124C, strain tub3, stronger effect = lower value 0.999 | S. cerevisiae deletion strains, locus YMR058W, strain fet3, stronger effect = lower value 1.02 | S. cerevisiae deletion strains, locus YMR078C, strain ctf18, stronger effect = lower value 0.988 | S. cerevisiae deletion strains, locus YMR125W, strain sto1, stronger effect = lower value 1.04 | S. cerevisiae deletion strains, locus YMR129W, stronger effect = lower value 1.02 | S. cerevisiae deletion strains, locus YMR205C, strain PFK2, stronger effect = lower value 1.06 | S. cerevisiae deletion strains, locus YMR223W, strain ubp8, stronger effect = lower value 0.981 | S. cerevisiae deletion strains, locus YMR231W, strain pep5, stronger effect = lower value 1 | S. cerevisiae deletion strains, locus YMR307W, strain GAS1, stronger effect = lower value 1.11 | S. cerevisiae deletion strains, locus YNL067W, strain RPL9B, stronger effect = lower value 0.959 | S. cerevisiae deletion strains, locus YNL071W, strain lat1, stronger effect = lower value 1.03 | S. cerevisiae deletion strains, locus YNL128W, strain TEP1, stronger effect = lower value 0.983 | S. cerevisiae deletion strains, locus YNL183C, strain NPR1, stronger effect = lower value 0.948 | S. cerevisiae deletion strains, locus YNL209W, strain ssb2, stronger effect = lower value 1.01 | S. cerevisiae deletion strains, locus YNL233W, strain BNI4, stronger effect = lower value 1 | S. cerevisiae deletion strains, locus YNL248C, strain rpa49, stronger effect = lower value 1.03 | S. cerevisiae deletion strains, locus YNL250W, strain rad50, stronger effect = lower value 0.957 | S. cerevisiae deletion strains, locus YNL271C, strain bni1, stronger effect = lower value 0.983 | S. cerevisiae deletion strains, locus YNL298W, strain CLA4, stronger effect = lower value 0.996 | S. cerevisiae deletion strains, locus YNL307C, strain MCK1, stronger effect = lower value 0.994 | S. cerevisiae deletion strains, locus YNL322C, strain KRE1 (second series), stronger effect = lower value 1.02 | S. cerevisiae deletion strains, locus YNL322C, strain KRE1, stronger effect = lower value 0.981 | S. cerevisiae deletion strains, locus YNR049C, strain mso1, stronger effect = lower value 1.02 | S. cerevisiae deletion strains, locus YNR052C, strain pop2, stronger effect = lower value 0.959 | S. cerevisiae deletion strains, locus YOL006C, strain TOP1, stronger effect = lower value 1.18 | S. cerevisiae deletion strains, locus YOL012C, strain htz1 0.665 | S. cerevisiae deletion strains, locus YOL147C, strain pex11, stronger effect = lower value 1 | S. cerevisiae deletion strains, locus YOR001W, strain rrp6, stronger effect = lower value 1.04 | S. cerevisiae deletion strains, locus YOR061W, strain CKA2, stronger effect = lower value 1.03 | S. cerevisiae deletion strains, locus YOR069W, strain VPS5, stronger effect = lower value 1 | S. cerevisiae deletion strains, locus YOR070C, strain gyp1, stronger effect = lower value 1.01 | S. cerevisiae deletion strains, locus YOR080W, strain dia2, stronger effect = lower value 1.01 | S. cerevisiae deletion strains, locus YOR083W, strain WHI5, stronger effect = lower value 1.02 | S. cerevisiae deletion strains, locus YOR106W, strain vam3, stronger effect = lower value 1.05 | S. cerevisiae deletion strains, locus YOR136W, strain idh2, stronger effect = lower value 1.01 | S. cerevisiae deletion strains, locus YOR144C, strain elg1, stronger effect = lower value 1.01 | S. cerevisiae deletion strains, locus YOR184W, strain ser1, stronger effect = lower value 1.09 | S. cerevisiae deletion strains, locus YOR231W, strain MKK1, stronger effect = lower value 1.01 | S. cerevisiae deletion strains, locus YOR265W, strain rbl2, stronger effect = lower value 1.02 | S. cerevisiae deletion strains, locus YOR270C, strain vph1, stronger effect = lower value 1.16 | S. cerevisiae deletion strains, locus YOR290C, strain snf2, stronger effect = lower value 1.04 | S. cerevisiae deletion strains, locus YOR316C, strain cot1, stronger effect = lower value 0.986 | S. cerevisiae deletion strains, locus YPL051W, strain arl3, stronger effect = lower value 1.01 | S. cerevisiae deletion strains, locus YPL055C, strain LGE1, stronger effect = lower value 1.06 | S. cerevisiae deletion strains, locus YPL078C, strain atp4, stronger effect = lower value 1.03 | S. cerevisiae deletion strains, locus YPL106C, strain sse1, stronger effect = lower value 0.99 | S. cerevisiae deletion strains, locus YPL240C, strain hsp82, stronger effect = lower value 1.02 | S. cerevisiae deletion strains, locus YPL256C, strain CLN2, stronger effect = lower value 0.995 | S. cerevisiae deletion strains, locus YPR119W, strain clb2, stronger effect = lower value 0.978 | S. cerevisiae deletion strains, locus YPR141C, strain kar3, stronger effect = lower value 0.964 | S. cerevisiae deletion strains, locus YPR163C, strain tif3, stronger effect = lower value 0.996 | S. cerevisiae deletion strains, locus YPR167C, strain met16, stronger effect = lower value 0.992 | S. cerevisiae deletion strains, strain wtn01, stronger effect = lower value 1.02 | S. cerevisiae strains, strain wild type, stronger effect = lower value 1.03
